Consider seven compounds from PubChem BioAssay (Tox21).

Assay [1] in a line: qHTS assay to identify small molecule antagonists of the sonic hedgehog signaling (Shh) pathway (AID 1259369; calls by dose curve; further: nearly all actives have a fitted effect of over 45% in size; further: potency means the concentration at half of the fitted maximal effect). Put shortly: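 Conditioned medium drives Shh signalling in 3T3Gli1-Luc cells; compounds in DMSO co-applied, 24hr at 37 C, then luciferase luminescence.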
Assay [2] concerns the target Estrogen receptor beta (Homo sapiens) (UniProt Q92731). The experiment in a line: qHTS assay to identify small molecule agonists of the estrogen receptor beta (ER-beta) signaling pathway (AID 1259377; active means well fitted activation curve with a large enough effect in the signal ratio in the repeat runs, not every such curve was filed as active; the % refers to the signal ratio). Put shortly: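 qHTS in ER-beta-UAS-bla HEK293T cells: 6 hr settling, then 16 hr compound at 37C, then LiveBLAzer substrate 2 h at RT before fluorescence reading.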
For orientation: qHTS replaces the single test concentration by a dilution series.

For assay [3] the target is unchanged. Nature of the assay: qHTS assay to identify small molecule antagonists of the estrogen receptor beta (ER-beta) signaling pathway (AID 1259378; active means well fitted inhibition curve with a large enough effect in the signal ratio in the repeat runs, not every such curve was filed as active; the % refers to the signal ratio; further: potency means the concentration at half of the fitted maximal effect). Put shortly: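 Antagonist mode: compounds added to beta-lactamase reporter HEK293T ER-beta-UAS cells stimulated with E2 (1nM final), 16 hr at 37C. LiveBLAzer B/G FRET substrate, 2 hours room temperature, fluorescence read-out.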

Assay [4] can be described thus: qHTS assay to identify small molecule agonists of the androgen receptor (AR) signaling pathway in the presence of an antagonist - cell viability counter screen (AID 1259379). Further: nearly all actives have a fitted effect of over 25% in size. Further: potency means the concentration at half of the fitted maximal effect. Put shortly:
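A CellTiter-Fluor read-out measured viability of MDA-kb2 reporter cells (MMTV promoter with AR and GR response elements). Treatment: nilutamide 3.0uM final with compounds at 15 concentrations, 16 hr, 37C, 0% CO2.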

Assay [5] in a line: qHTS assay to identify small molecule agonists of the estrogen receptor beta (ER-beta) signaling pathway - cell viability counter screen (AID 1259380). Further: nearly all actives have a fitted effect of over 30% in size. Further: potency means the concentration at half of the fitted maximal effect. Put shortly: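 Cells used were ER-beta-UAS-bla HEK293T in medium with 2% charcoal-stripped FBS. They were treated for 16 hr at 37C. Viability came from CellTiter-Glo luminescence.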
Assay [6] is described as follows: qHTS assay to identify small molecule antagonists of the estrogen receptor beta (ER-beta) signaling pathway - cell viability counter screen (AID 1259382). Further: nearly all actives have a fitted effect of over 55% in size. Further: potency means the concentration at half of the fitted maximal effect. Put shortly:
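Agonist-stimulated (1nM E2) ER-beta-UAS-bla HEK293T cells are incubated with library compounds for 16 hr at 37C. Cell viability is then assessed in the reporter-assay wells by adding CellTiter-Glo and reading luminescence after 30 min.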

Assay [7] is described as follows: qHTS assay to identify small molecule agonists or antagonists of the thyroid stimulating hormone receptor (TSHR) signaling pathway - wild type cell line counter screen (AID 1259384; calls by dose curve). Put shortly: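 Counter screen in untransfected Hek293: compounds (15-point titration, triplicate) plus phosphodiesterase inhibitor Ro20-1724 added after 18 h plating; 30 min RT. Intracellular cAMP via competitive d2/cryptate immunoassay, 1 h incubation.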

Assay [8] concerns the target Thyrotropin receptor (Homo sapiens) (UniProt P16473). The experiment in a line: qHTS assay to identify small molecule antagonists of the thyroid stimulating hormone receptor (TSHR) signaling pathway (AID 1259385; calls by dose curve; further: nearly all actives have a fitted effect of over 20% in size). Put shortly: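 Antagonist mode: compound-treated TSHR-expressing HEK293 cells were stimulated with 1.5 ng/mL TSH (final) in presence of Ro20-1724 for 30 min at RT. HTRF cAMP detection after 1 h; each compound tested at 15 concentrations, triplicate.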

Assay [9] can be described thus: qHTS assay to identify small molecule agonists of the estrogen receptor alpha (ER-alpha) signaling pathway in the presence of an antagonist - cell viability counter screen (AID 1259386).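 Further: cells exposed to compounds for 22 h at 37 °C before the viability read; nearly all actives have a fitted effect of over 30% in size.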 Further: potency means the concentration at half of the fitted maximal effect. Put shortly: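 ICI-182,780 at 10.0nM final accompanies the compound titration (15 concentrations, 22hr, 37C) on VM7Luc4E2 cells. The CellTiter-Fluor fluorescence readout runs in the same wells as the luciferase assay.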

Assay [10] has as its target Progesterone receptor (Homo sapiens) (UniProt P06401). Nature of the assay: qHTS assay to identify small molecule agonists of the progesterone receptor (PR) signaling pathway (AID 1346784; calls by dose curve; further: nearly all actives have a fitted effect of over 30% in size). Put shortly: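 Fluorescence from LiveBLAzer B/G FRET substrate cleavage (2 hr, RT) reported PR activation in PR-UAS-bla HEK 293T cells treated 16 hr at 37C/5% CO2 with compounds; medium contained 2% charcoal-stripped FBS.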

For assay [11] the target is unchanged. Nature of the assay: qHTS assay to identify small molecule antagonists of the progesterone receptor (PR) signaling pathway (AID 1346795; active means well fitted inhibition curve with a large enough effect in the signal ratio in the repeat runs, not every such curve was filed as active; the % refers to the signal ratio; further: potency means the concentration at half of the fitted maximal effect). Put shortly: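 Fluorescence intensity measured 2 hr after adding beta-lactamase FRET substrate to PR-UAS-bla HEK293T cells that had been co-treated 16 hr with compound and 1 nM R5020 (final concentration) in 2% charcoal-stripped FBS.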

A short description of assay [12]: qHTS assay to identify small molecule agonists of the progesterone receptor (PR) signaling pathway - cell viability counter screen (AID 1346799; calls by dose curve; further: nearly all actives have a fitted effect of over 45% in size). Put shortly:
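In parallel with the beta-lactamase readout, cytotoxicity toward PR-UAS-bla HEK293T cells was measured by CellTiter-Glo luminescence following 16 hr compound incubation in 2% charcoal-stripped FBS medium.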

The nature of assay [13]: qHTS assay to identify small molecule antagonists of the TGF-beta/Smad signaling pathway - cell viability counter screen (AID 1346824). Further: nearly all actives have a fitted effect of over 50% in size. Put shortly:
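Cytotoxicity counter-screen run in the same wells as the beta-lactamase Smad reporter read: CellTiter-Glo luminescence after 30 min at room temperature. HEK 293T SBE-bla cells had 5 hr compound exposure at 37 C with TGF-beta1 (0.25 ng/mL stock).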

Assay [14] in a line: qHTS assay to identify small molecule agonists of the TGF-beta/Smad signaling pathway - cell viability counter screen (AID 1346829). Further: top concentration of the series differs between compounds; nearly all actives have a fitted effect of over 45% in size. Put shortly: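 Here the cytotoxicity of library compounds is measured in SBE-bla HEK 293T cells treated for 5 hr, using CellTiter-Glo added to wells already read for the beta-lactamase reporter.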
The nature of assay [15]: qHTS assay to identify small molecule agonists of the TGF-beta/Smad signaling pathway (AID 1346859; active means well fitted activation curve with a large enough effect in the signal ratio in the repeat runs, not every such curve was filed as active; the % refers to the signal ratio; further: series mostly up to about 77 µM). Put shortly: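 After overnight seeding, SBE-bla HEK 293T cells are dosed with compounds in DMSO and kept 5 hr at 37 C, 5% CO2. LiveBLAzer-type FRET substrate is then applied for 2 hr at room temperature.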
For assay [16], the target named is Thyrotropin-releasing hormone receptor (Homo sapiens) (UniProt P34981). The experiment in a line: qHTS assay to identify small molecule antagonists of the thyrotropin-releasing hormone receptor (TRHR) signaling pathway (AID 1346877; active means well fitted inhibition curve with a large enough effect in the repeat runs, not every such curve was filed as active; further: series mostly up to about 51 µM). Put shortly:
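Screening used HEK293 cells engineered with TRHR, with a brief 5 min room-temperature compound exposure preceding addition of TRH to 1 nM. The read-out was kinetic calcium-dye fluorescence, concentration-response from 15 doses in triplicate.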

Assay [17] shares this target. Nature of the assay: qHTS assay to identify small molecule agonists of the thyrotropin-releasing hormone receptor (TRHR) signaling pathway (AID 1346891; calls by dose curve;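 further: HEK293 cells expressing TRHR with calcium dye readout; series mostly up to about 58 µM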). Put shortly:
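Compounds were tested as agonists at 15 concentrations, in triplicate, on TRHR-Hek293 cells; calcium-sensitive dye fluorescence was recorded for 3 min following addition.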

The target of assay [18] is Estrogen receptor (Homo sapiens) (UniProt P03372). The experiment in a line: qHTS assay to identify small molecule agonists of the estrogen receptor alpha (ER-alpha) signaling pathway in the presence of an antagonist (AID 1259383; calls by dose curve; further: top concentration of the series differs between compounds; nearly all actives have a fitted effect of over 15% in size). Put shortly: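 Using VM7Luc4E2 cells seeded 24hr before treatment, antagonist ICI-182,780 (10.0nM final) was added, followed by compounds at 15 concentrations. Plates incubated 22hr; ONE-Glo luminescence quantified reporter activity.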
Sequence of Estrogen receptor (Homo sapiens) (P03372 whole entry, looked up): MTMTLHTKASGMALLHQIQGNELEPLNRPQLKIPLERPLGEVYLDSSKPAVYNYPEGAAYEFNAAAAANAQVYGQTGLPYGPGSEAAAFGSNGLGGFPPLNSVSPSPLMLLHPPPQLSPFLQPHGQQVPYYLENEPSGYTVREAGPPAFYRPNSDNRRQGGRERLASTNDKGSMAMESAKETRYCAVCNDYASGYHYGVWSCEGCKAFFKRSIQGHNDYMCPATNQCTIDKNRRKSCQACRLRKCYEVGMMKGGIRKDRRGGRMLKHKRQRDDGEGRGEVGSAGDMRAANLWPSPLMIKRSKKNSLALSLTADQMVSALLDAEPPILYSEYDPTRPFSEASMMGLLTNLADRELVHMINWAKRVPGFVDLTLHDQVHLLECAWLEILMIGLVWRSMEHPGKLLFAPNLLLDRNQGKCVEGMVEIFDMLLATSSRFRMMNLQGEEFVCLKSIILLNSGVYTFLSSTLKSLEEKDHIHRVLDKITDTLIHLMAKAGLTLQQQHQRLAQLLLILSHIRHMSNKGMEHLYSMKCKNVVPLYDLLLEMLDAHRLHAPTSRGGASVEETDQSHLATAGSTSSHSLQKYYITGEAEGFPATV

Assay [19] in a line: qHTS assay to identify small molecule antagonists of the progesterone receptor (PR) signaling pathway - cell viability counter screen (AID 1346798). Further: nearly all actives have a fitted effect of over 50% in size. Further: potency means the concentration at half of the fitted maximal effect. Put shortly: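 CellTiter-Glo luminescence; PR-UAS-bla HEK293T, 3,000 cells/well; compound + R5020, 16 hr, 37C/5% CO2; 30 min RT before read.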

“And” between values parts separate entries of the source, which are not always exact repeats. Equal entries are not always repeated. Inconclusive results are not listed. More than one record can exist for a structure, and the calls need not agree. The source made the active and inactive calls. Unless noted, the call rests on the fitted dose curve; in most records, active means well fitted curve in the direction sought with a large enough effect in the repeat runs; inconclusive means weak or mixed curves; inactive means no such curve, though single readings can be large; an effect the other way counts as inactive or inconclusive.

Sequence of Estrogen receptor beta (Homo sapiens) (Q92731 whole entry, looked up): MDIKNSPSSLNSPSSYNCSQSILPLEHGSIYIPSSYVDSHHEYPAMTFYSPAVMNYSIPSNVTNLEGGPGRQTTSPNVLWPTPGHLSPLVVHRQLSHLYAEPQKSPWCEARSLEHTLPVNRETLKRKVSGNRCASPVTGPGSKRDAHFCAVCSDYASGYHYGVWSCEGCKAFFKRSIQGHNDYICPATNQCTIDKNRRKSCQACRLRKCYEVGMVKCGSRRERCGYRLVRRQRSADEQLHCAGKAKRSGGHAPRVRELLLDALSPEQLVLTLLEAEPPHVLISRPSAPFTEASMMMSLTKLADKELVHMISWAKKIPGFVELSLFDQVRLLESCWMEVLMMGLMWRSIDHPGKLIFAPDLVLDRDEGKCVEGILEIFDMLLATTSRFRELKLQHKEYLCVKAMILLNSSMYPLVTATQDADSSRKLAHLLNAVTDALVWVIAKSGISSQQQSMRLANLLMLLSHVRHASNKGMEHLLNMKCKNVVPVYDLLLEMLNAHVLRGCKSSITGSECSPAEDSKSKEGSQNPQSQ
Sequence of Thyrotropin-releasing hormone receptor (Homo sapiens) (P34981 whole entry, looked up): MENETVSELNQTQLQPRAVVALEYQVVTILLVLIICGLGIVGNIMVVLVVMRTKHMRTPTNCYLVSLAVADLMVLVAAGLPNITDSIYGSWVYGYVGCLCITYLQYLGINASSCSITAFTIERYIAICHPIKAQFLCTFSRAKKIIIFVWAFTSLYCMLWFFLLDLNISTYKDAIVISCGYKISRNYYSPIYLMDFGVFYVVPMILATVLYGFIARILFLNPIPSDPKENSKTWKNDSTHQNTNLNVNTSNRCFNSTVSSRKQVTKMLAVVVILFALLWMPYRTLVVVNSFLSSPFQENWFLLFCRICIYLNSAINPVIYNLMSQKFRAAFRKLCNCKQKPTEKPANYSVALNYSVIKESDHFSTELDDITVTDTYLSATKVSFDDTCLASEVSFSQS
Sequence of Thyrotropin receptor (Homo sapiens) (P16473 whole entry, looked up): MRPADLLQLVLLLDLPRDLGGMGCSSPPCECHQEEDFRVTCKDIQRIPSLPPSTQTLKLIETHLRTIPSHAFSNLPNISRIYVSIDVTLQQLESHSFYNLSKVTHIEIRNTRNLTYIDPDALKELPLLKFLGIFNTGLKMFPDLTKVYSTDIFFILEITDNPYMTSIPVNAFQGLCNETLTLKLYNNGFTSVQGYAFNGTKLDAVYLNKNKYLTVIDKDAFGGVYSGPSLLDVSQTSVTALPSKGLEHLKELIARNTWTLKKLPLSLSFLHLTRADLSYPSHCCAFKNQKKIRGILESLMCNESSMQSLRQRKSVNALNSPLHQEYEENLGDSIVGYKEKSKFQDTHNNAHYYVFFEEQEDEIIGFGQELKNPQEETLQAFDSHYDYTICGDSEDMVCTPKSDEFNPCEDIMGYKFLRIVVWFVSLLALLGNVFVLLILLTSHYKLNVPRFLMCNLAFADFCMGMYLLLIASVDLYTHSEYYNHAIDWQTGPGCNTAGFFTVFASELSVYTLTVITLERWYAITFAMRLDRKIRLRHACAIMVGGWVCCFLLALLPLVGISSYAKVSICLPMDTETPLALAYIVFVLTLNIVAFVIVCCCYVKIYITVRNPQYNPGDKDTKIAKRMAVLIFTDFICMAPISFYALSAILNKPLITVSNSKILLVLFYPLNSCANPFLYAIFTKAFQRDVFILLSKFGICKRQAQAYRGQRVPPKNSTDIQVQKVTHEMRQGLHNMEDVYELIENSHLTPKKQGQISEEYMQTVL
Sequence of Progesterone receptor (Homo sapiens) (P06401 whole entry, looked up): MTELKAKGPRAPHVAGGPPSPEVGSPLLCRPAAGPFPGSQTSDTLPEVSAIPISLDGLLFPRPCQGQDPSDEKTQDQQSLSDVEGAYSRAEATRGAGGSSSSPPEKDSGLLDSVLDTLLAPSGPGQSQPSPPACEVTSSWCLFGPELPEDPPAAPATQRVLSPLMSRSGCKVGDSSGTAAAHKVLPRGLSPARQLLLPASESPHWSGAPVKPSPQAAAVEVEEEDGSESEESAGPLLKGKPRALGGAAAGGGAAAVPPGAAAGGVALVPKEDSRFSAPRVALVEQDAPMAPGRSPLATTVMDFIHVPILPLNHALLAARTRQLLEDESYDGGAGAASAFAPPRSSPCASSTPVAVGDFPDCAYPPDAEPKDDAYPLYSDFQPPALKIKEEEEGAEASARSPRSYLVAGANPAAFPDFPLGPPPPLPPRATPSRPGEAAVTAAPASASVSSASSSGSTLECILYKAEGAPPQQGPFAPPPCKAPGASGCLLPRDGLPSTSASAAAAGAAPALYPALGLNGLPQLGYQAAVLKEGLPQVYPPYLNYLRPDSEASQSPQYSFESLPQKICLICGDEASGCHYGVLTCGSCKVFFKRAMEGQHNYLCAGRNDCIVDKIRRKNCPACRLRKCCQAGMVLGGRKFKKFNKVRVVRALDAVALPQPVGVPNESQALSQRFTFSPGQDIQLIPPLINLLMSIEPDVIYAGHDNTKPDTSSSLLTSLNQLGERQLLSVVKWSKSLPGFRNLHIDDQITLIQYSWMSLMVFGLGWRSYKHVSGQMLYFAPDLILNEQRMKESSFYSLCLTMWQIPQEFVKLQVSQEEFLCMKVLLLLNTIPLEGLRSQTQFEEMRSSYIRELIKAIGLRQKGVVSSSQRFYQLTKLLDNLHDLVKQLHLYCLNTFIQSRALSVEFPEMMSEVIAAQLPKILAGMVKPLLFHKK

As for `CC(C)CC(C)(O)C#CC(C)(O)CC(C)C` (centres undefined), in assay [1], the Potency was 9.49 µM (active) and inactive. The Potency entry in assay [2], in [3], in assay [4], in [5], in assay [6] and in assay [8] was “inactive” in each case. The Potency entry in [9], in [10], in [11], in [12], in assay [13] and in [14] was “inactive” each time. The Potency entry in assay [16] and in [17] was “inactive” throughout. Further, the outcome in [7] and in [15] was inactive.
As for `Cc1c(C(N)=O)cc([N+](=O)[O-])cc1[N+](=O)[O-]`, the Potency result in assay [1], in assay [2], in [3], in [4], in [5] and in assay [6] was “inactive” throughout. The Potency result in assay [18], in assay [8], in assay [9], in assay [10], in assay [11] and in [19] was “inactive” each time. Besides, the Potency entry in assay [14] is “inactive”. Further, the call in assay [7] and in [15] was inactive.
As to `NNc1ccc(C(=O)O)cc1`, the Potency entry in assay [1], in assay [2], in assay [3], in [4], in assay [5] and in [6] was “inactive” in each case. The Potency result in assay [8], in assay [9], in assay [19], in assay [13], in assay [14] and in [16] was “inactive” throughout. The Potency entry in assay [17] is “inactive”. Also, the compound was called inactive in [7] and in assay [15].
Turning to `O=P(O)(O)O`, the Potency entry in assay [1], in assay [2], in assay [3], in assay [4], in assay [5] and in assay [6] was “inactive” each time. In addition, the Potency entry in assay [8], in assay [9], in [10], in assay [11], in assay [19] and in assay [12] was “inactive” throughout. Moreover, the Potency result in assay [13], in [14], in assay [16] and in [17] was “inactive” each time. The outcome in assay [7] and in assay [15] was inactive.
For the compound `CNCCCC12CCC(c3ccccc31)c1ccccc12`, the Potency in [1] was 5.45 µM (active); in assay [3], 26.6 µM (active); in assay [4] it was 54.5 µM (active); in assay [5], 15.4 µM (active) and 29.8 µM (active); in assay [6] it was 15.4 µM (active) and 26.6 µM (active); in [19], 13.7 µM (active) and 26.6 µM (active). Also, the Potency entry in assay [2], in [18], in assay [8], in [9], in assay [10] and in assay [13] was “inactive” throughout. For the same compound, the Potency result in assay [14], in assay [16] and in assay [17] was “inactive” each time. Further, the outcome in [7] and in assay [15] was inactive.
`COc1cccc2c1C(=O)c1c(O)c3c(c(O)c1C2=O)C[C@@](O)(C(=O)CO)C[C@@H]3O[C@H]1C[C@H](N)[C@H](O)[C@H](C)O1`: the Potency is 38.5 nM (active) and 531 nM (active) in assay [1]; 1.93 µM (active) and 11.9 µM (active) in [3]; 15.3 µM (active) and 11.9 µM (active) in [4]; “inactive and 473 nM (active)” in [5]; 24.3 µM (active) and 29.8 µM (active) in assay [9]; 2.73 µM (active) and 9.44 µM (active) in [11]. The Potency result in assay [2], in assay [6], in [18], in assay [13], in assay [14] and in [16] was “inactive” in each case. In addition, the Potency entry in [17] was “inactive”. Besides, the call in [7] and in assay [15] was inactive.
In the case of `CCCCC(CC)COC(=O)c1ccc(N(C)C)cc1` (centres undefined), the Potency entry in [1], in assay [2], in assay [3], in [4], in assay [5] and in assay [6] was “inactive” each time. Besides, the Potency entry in [18], in [8], in assay [9], in assay [10], in assay [11] and in assay [19] was “inactive” each time. For the same compound, the Potency result in assay [12], in [13] and in assay [14] was “inactive” throughout. In addition, the compound was classed as inactive in assay [7] and in [15].
